Assay outcomes as filed in PubChem BioAssay.
Hits are enriched below; roughly 4.1% of the tested compounds scored in any of these assays.
DAX1 inh-1: DAX1 (NR0B1) inhibitors on StAR promoter, primary screen, cell-based, luminescence, SF-1 (NR5A1), full-length DAX-1; HEK293T StAR-luciferase reporter, SF-1/DAX-1 repression relief; inhibition, % at 6.8 µM; 370,000 compounds, 1.1% hits; AID 652010, 2013;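 active means inhibition above the mean over all tested compounds plus 3 SD, cut at about 3.6% in these data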;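 further: 0% = DAX-1 cells with DMSO and 100% = cells lacking DAX-1 with DMSO; higher inhibition means more luminescence from relief of DAX-1 repression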
DAX1 inh-2: DAX1 (NR0B1) inhibitors, primary screen, cell-based, HEK293, Gal4-DAX1, luciferase luminescence; inhibition, % at 6.75 µM; Nuclear receptor subfamily 0 group B member 1 (Homo sapiens), P51843; 340,000 compounds, 0.99% hits; HEK293 Gal4-DAX1 luciferase reporter;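 active means inhibition above the mean over all tested compounds plus 3 SD, cut at about 4.2% in these data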;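 further: 0% = DAX1-transfected cells with DMSO and 100% = empty-vector control cells with DMSO; inhibition shows as a rise in luminescence from relieved DAX1 repression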
Target sequence (P51843 207-470 limits assumed): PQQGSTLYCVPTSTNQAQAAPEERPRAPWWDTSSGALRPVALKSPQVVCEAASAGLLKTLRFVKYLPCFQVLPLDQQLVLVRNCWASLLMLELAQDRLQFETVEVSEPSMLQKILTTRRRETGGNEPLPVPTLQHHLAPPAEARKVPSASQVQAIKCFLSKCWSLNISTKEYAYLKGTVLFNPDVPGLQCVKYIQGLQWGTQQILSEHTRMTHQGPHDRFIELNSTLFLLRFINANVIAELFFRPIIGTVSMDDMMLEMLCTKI
hcDAF12 agonist: H. contortus DAF-12 nuclear receptor activators, primary screen, cell-based, luminescence, HEK293, lit1-tk-luc reporter; 370,000 compounds, 1.4% hits; HEK293 hcDAF-12 lit1-tk-luc reporter; 0% DMSO, 100% Δ7-dafachronic acid; activation, % at 6.8 µM;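 active means activation above the mean of all tested compounds plus 3 SD, cut at about 5.5% in these data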;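 further: 100% = response to 3 µM Δ7-dafachronic acid high control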
hgDAF12 agonist: H. glycines DAF-12 receptor agonists, primary screen, cell-based, luminescence, HEK293, GAL4 fusion, UAS-luciferase; Nuclear hormone receptor DAF-12 (Heterodera glycines), GAL4 fusion; HEK293 GAL4-hgDAF12 UAS-luciferase reporter, agonist luminescence; normalized to butyrate control; activation, % at 6.8 µM; 370,000 compounds, 1.8% hits; AID 687014, 2013;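 active means activation above a cutoff set at the mean of all screened compounds plus 3 SD, cut at about 10% in these data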;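 further: 0% = DMSO wells and 100% = sodium butyrate wells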
ssDAF-12 act: S. stercoralis DAF-12 nuclear receptor activators, primary screen, cell-based, luminescence, HEK293, GRIP1 co-expression, lit1-tk-luc. Nuclear hormone receptor DAF-12 (Strongyloides stercoralis). 370,000 compounds, 1% hits. activation, % at 6.8 µM. HEK293 ssDAF-12/GRIP1 lit1-tk-luc reporter; % of 3 µM dafachronic acid response;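 active means activation above the mean over all tested compounds plus 3 SD, cut at about 0.9% in these data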;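 further: 0% = DMSO-only wells and 100% = 3 µM delta7-dafachronic acid wells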
Starred values were filed as active, the others as inactive; x = no result given.

SMILES	DAX1 inh-1	DAX1 inh-2	hcDAF12 agonist	hgDAF12 agonist	ssDAF-12 act
C[C@H](O)[C@@H]1CN2CCc3c([nH]c4cccc(-c5ccccc5)c34)[C@@H]2C[C@@H]1N(C)C(=O)c1ccco1	0	x	-1	3	-1
Cc1cc(C(=O)Nc2ccc(S(=O)(=O)N3CCCC3)cc2)no1	1	-1	-1	1	-1
C/C(Cn1cnc([N+](=O)[O-])n1)=N\NC(=O)c1cccc(F)c1	0	2	2	11*	1
CN(C)c1ccc(-c2csc(C(O)(c3ccccc3)C(F)(F)F)n2)cc1 (centres undefined)	0	x	1	-1	0
CCOC(=O)c1cc2nc(-c3ccccc3)cc(C)n2n1	0	0	1	-1	-1
Cn1c(=O)[nH]c(=O)c2c1nc(CN1CCN(c3cccc(Cl)c3)CC1)n2CCc1ccccc1	0	0	-2	0	-2
O=C(COc1ccccc1)NNc1nc2ccccc2s1	-2	6.5*	-3	-9	-2
O=[N+]([O-])c1cccc(CN2CCCCCC2)c1	0	1	-2	2	0
COc1ccccc1NS(=O)(=O)c1ccc(C)c(NC(=O)NCCCl)c1	-1	4.4*	0	-5	0
Cc1ccc(S(=O)(=O)NCC(=O)N2CCN(c3ccccn3)CC2)cc1C	-1	x	1	2	-1
Cc1ccc(Cc2c(-c3ccccc3)nc3c(Cl)cc(C(F)(F)F)cn23)cc1	1	x	2	2	1.7*
NCC(c1ccco1)c1c[nH]c2ccccc12 (centres undefined)	0	-1	6.1*	-1	0
O=C(NCCc1ccccc1)c1cccc(Br)c1	1	1	1	6	0
COc1ccccc1CCc1nnc(CCC(=O)N(C)Cc2cccc3cnccc23)o1	1	1	1	11*	-1
CCOC(=S)SCc1cn2cccc(C)c2n1	1	5.0*	2	5	-1
Cc1cc([N+](=O)[O-])nn1CC(=O)N(C)C1CCCCC1	0	2	6.3*	0	1
CCc1cc(C(=O)Cc2nc3ccccc3s2)c(O)cc1OCC(=O)O	1	0	4	0	0.9*
O=S(=O)(c1ccc(Cl)c(NC(=S)Nc2cccc(O)c2)c1)N1CCOCC1	0	1	-1	-1	-1
CCn1c2ccccc2c2cc(Nc3cc(C)nc4ncnn34)ccc21	3.6*	-1	-1	-8	-2
Cc1ccc(C2=NN(C(=O)CCC(=O)O)C(c3ccc4c(c3)OCO4)C2)cc1 (centres undefined)	0	1	1	0	-1
CCOC(=O)C(CNc1ccc(O)cc1)NC(=O)c1ccccc1 (centres undefined)	0	x	-1	-3	-2
COCCCNC(=S)NC(=O)c1ccc(C)cc1	3	1	6.2*	13*	1
Cc1ccccc1-c1cccc(CN2CCN(C)C(CCO)C2)c1 (centres undefined)	0	4.6*	0	1	-1
On1c(-c2ccccc2)nc2ccc(Cl)cc21	3	1	3	12*	-1
O=C(CSc1nnc(-c2ccc(Cl)cc2)n1-c1ccccc1)Nc1ccc(Oc2ccccc2)cc1	-1	x	-1	0	-1
SMILES	DAX1 inh-1	DAX1 inh-2	hcDAF12 agonist	hgDAF12 agonist	ssDAF-12 act
Cc1ccc(C(C)C)c(OCC(=O)NNC(=O)CC2OC(=O)c3ccccc32)c1 (centres undefined)	-1	4.2*	-1	2	0
Cn1c(-c2ccccc2F)cc2onc(-c3ccccc3)c2c1=O	5.0*	5.5*	4	12*	0
COc1ccc(C(=O)N/N=C/c2ccc(SC)cc2)cc1	0	0	-2	11*	-1
Cc1ccc(S(=O)(=O)N/N=C/c2c[nH]c3ccccc23)cc1	-1	-1	1	1	0.9*
COc1ccc(Nc2cnn(-c3nc4ccccc4s3)c(=O)c2Cl)cc1	0	0	0	2	0
Cc1[nH]c2ccccc2c1/C=N/NC(=O)CNC(=O)c1cccs1	0	0	0	0	-1
Cc1cc(C)cc(N(CC(=O)NC2CCC(C)CC2)S(=O)(=O)c2ccc(C)c(C)c2)c1 (centres undefined)	2	x	-1	5	0
CC(C)c1ccc2oc(-c3cc(N)ccc3O)nc2c1	-1	-1	0	-8	-2
CC1CCN(Cc2nc(-c3ccccc3)no2)CC1	1	4	5	13*	-1
O=C(NC(=Nc1nc2ccccc2o1)NC(=O)c1ccccc1)c1ccccc1	0	2	1	3	-1
COc1ccc(CN=C2NN=C(c3ccc(Cl)cc3)CS2)cc1	0	-1	1	1	-1
Cc1ccnc(NC(=O)c2cc3ccccc3o2)c1	2	-3	4	0	-1
O[C@H](COc1ccc(F)cc1)CN1CCC(C(O)(c2ccccc2)c2ccccc2)CC1	1	x	3	2	-1
NNC(=O)c1ccccc1OCCOc1ccccc1	0	3	3	0	2.7*
COc1cc(OC)c2c(O)c3c(=O)cc(C)oc3c(-c3c(OC)cc4cc5c(c(O)c4c3O)C(=O)CC(C)(O)O5)c2c1 (centres undefined)	1	x	-2	6	-1
Cc1c(Cl)cnc(NC(=O)COC(=O)c2cc3c(s2)CCC(C)C3)c1Cl (centres undefined)	0	1	1	5	1.4*
CN(NC1OC(=O)c2ccccc21)c1ncc(Cl)cc1C(F)(F)F (centres undefined)	-1	x	0	0	-1
COC(=O)c1cc(-c2ccc(C)cc2)c(=O)n2c1CCC2	-2	x	2	3	0
CCSc1nnc(NC(=O)C2CCCN(S(=O)(=O)c3cnc[nH]3)C2)s1 (centres undefined)	1	13*	-1	-1	-1
O=C(Nc1nccs1)c1ccc2c(c1)OCO2	1	2	4	11*	0
Cc1occc1C(=O)OCC(=O)Nc1ccc(F)cc1	0	1	4	11*	0
CCOC(=O)c1ccc2nc(C)c(C)nc2c1	0	0	5.6*	4	-1
COc1cccc(NC(=O)C(=O)NCCCN2CCCC2=O)c1	3.8*	2	3	8	0
